Source: PubChem BioAssay (several laboratories)
MEP2-GFP yeast: modulators of TOR pathway MEP2-GFP in S. cerevisiae. S. cerevisiae MEP2-GFP strain, flow cytometry GFP, 3 h; 100% = DMSO control level. GFP response vs DMSO, % at 10 µM. actives 0.51% (n = 330,000);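 active means GFP response versus DMSO above a set limit, roughly screen mean plus 3 SD, cut at about 180% in these data; inconclusive means fewer than 70 cells counted for a yeast strain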;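 further: median GFP fluorescence of the barcode-gated MEP2-GFP cells per well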
RPL19A TOR yeast: modulators of TOR pathway RPL19A-GFP in S. cerevisiae; S. cerevisiae RPL19A-GFP strain, flow cytometry, 3 h; stronger effect = lower value; percent response vs DMSO, % at 10 µM; actives 0.3% (n = 330,000); AID 2025;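 active means percent response vs DMSO below 50%; inconclusive means fewer than 70 events counted for the yeast strain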;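 further: median channel GFP fluorescence of the barcoded RPL19A-GFP strain; ratio of sample median GFP to plate DMSO average so 100% = DMSO; lower means less RPL19A-GFP as with rapamycin TOR inhibition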
AGP1-GFP MLPCN: yeast TOR pathway AGP1-GFP modulation. actives 0.02% (n = 320,000). GFP response vs DMSO, % at 10 µM. S. cerevisiae AGP1-GFP multiplex flow cytometry, 3 h; GFP as percent of DMSO wells;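 active means GFP response relative to DMSO above a set limit, near screen average plus 3 SD, cut at about 150% in these data; inconclusive means fewer than 70 cells counted for the yeast strain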;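 further: median GFP channel fluorescence of the gated AGP1 strain per well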
GASC-1 inh: human JMJD2C demethylase inhibition; Q9H3R0; actives 0.069% (n = 330,000); GST-JMJD2C(1-420) H3K9me3 demethylation, DELFIA europium; AID 2099; inhibition, % at 2.35 µM;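 active means more than half of a compound's replicate wells show inhibition beyond 50%, single wells judged on their own value; inconclusive means some, but no more than half, of replicates pass 50% inhibition; inactive means no replicate passes 50% inhibition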;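 further: signal counts dimethyl H3K9 product captured on neutravidin plate; 0% = median of DMSO wells and 100% = 0.3 times that DMSO median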
Target sequence (Q9H3R0 1-420 limits assumed): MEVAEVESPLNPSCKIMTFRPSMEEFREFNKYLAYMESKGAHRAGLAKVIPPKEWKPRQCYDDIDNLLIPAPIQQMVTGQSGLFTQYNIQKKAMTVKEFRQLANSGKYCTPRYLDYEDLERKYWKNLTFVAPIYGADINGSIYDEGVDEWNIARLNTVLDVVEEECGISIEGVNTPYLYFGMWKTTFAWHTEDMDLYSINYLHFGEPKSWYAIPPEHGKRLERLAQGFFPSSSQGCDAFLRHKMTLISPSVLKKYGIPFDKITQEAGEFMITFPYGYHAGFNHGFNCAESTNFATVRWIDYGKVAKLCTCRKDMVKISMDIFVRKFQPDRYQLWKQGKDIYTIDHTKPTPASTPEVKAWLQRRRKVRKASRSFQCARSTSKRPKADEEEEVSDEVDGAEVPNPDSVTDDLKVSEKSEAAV
LAP4 TOR yeast: alters LAP4-GFP fluorescence in TOR pathway yeast screen; S. cerevisiae LAP4-GFP multiplex, flow cytometry GFP, 3 h; median GFP as percent of DMSO wells; GFP response vs DMSO, % at 10 µM; actives 0.34% (n = 320,000);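 active means GFP response vs DMSO above a set limit, about the screen mean plus 3 SD, cut at about 150% in these data; inconclusive means under 70 cell events counted for the yeast strain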
CIT2 TOR yeast: alters CIT2-GFP fluorescence in TOR pathway yeast screen. GFP response vs DMSO, % at 10 µM. actives 0.065% (n = 320,000). S. cerevisiae CIT2-GFP strain, flow cytometry, 3 h; 100 means same as DMSO wells;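 active means GFP response relative to DMSO above a set limit, near the screen mean plus 3 SD, cut at about 150% in these data; inconclusive means Fewer than 70 cells measured for a yeast strain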;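 further: ratio of well median GFP fluorescence to mean of DMSO wells on the plate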
LAP4 cherry2: reconfirmed LAP4-GFP TOR pathway modulator in yeast; shares compounds with LAP4 TOR yeast; S. cerevisiae LAP4-GFP strain, flow cytometry GFP, 3 h; actives 20% (n = 590); GFP response vs DMSO, % at 10 µM; AID 2621;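 active means GFP signal as percent of the solvent control above about 150%, meaning raised reporter expression, limit read from the data; inconclusive means fewer than 70 cells counted in the well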;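 further: ratio of well median GFP fluorescence to plate DMSO mean so 100% = DMSO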
MEP2-GFP pick2: yeast MEP2-GFP modulation, second cherry pick; shares compounds with LAP4 TOR yeast; S. cerevisiae MEP2-GFP strain, flow cytometry GFP, 3 h; GFP response vs DMSO, % at 10 µM; actives 10% (n = 590); AID 2622;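 active means GFP signal above 150% of the solvent control wells, that is a rise of more than half; inconclusive means fewer than 70 yeast cells counted in the well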;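 further: median channel GFP fluorescence of all gated yeast cells per well; ratio of median GFP to plate DMSO average so 100% = DMSO level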
RPL19A GFP CP2: reconfirmed modulator of RPL19A-GFP TOR reporter in yeast; shares compounds with LAP4 TOR yeast; S. cerevisiae RPL19A-GFP strain, flow cytometry GFP, 3 h; stronger effect = lower value; 100% means same as DMSO wells; GFP response vs DMSO, % at 10 µM; actives 3% (n = 590); AID 2623;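 active means under 65% GFP response relative to DMSO; inconclusive means yeast strain with under 70 measured events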;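 further: median GFP channel fluorescence per well over the all cells gate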
CIT2-GFP pick2: reconfirmed modulator of CIT2-GFP TOR reporter in yeast; GFP response vs DMSO, % at 10 µM; S. cerevisiae CIT2-GFP strain, flow cytometry GFP, 3 h; DMSO control wells read 100%; shares compounds with LAP4 TOR yeast; actives 8% (n = 590); AID 2624;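 active means GFP response vs DMSO above about 150%, limit read from the data; inconclusive means fewer than 70 events counted for a yeast strain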;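 further: median green fluorescence per well over all gated yeast cells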
AGP1 GFP CP2: reconfirmed modulator of AGP1-GFP TOR reporter in yeast; shares compounds with LAP4 TOR yeast; 590 tested, under 10 active; percent response vs DMSO, % at 10 µM; S. cerevisiae AGP1-GFP strain, flow cytometry GFP, 3 h;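 active means over 150 percent of DMSO response; inconclusive means yeast strain measured with under 70 events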;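 further: median GFP channel fluorescence over all cells without mother daughter split; sample median GFP divided by mean DMSO control so 100% equals DMSO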
Yeast autofluor: compound is autofluorescent in yeast s288c cells; S. cerevisiae s288c, 520 nm autofluorescence, flow cytometry, 3 h; stronger effect = higher value; zero means same as solvent-only cells; shares compounds with LAP4 TOR yeast; fluorescence change (kMESF span) at 33 µM; 610 tested, under 10 active;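 active means fluorescence span over the dose series, or activity score, above about 33, limit read from the data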
* marks the source's active call; other numbers are inactive results; [ ] = dose if it differs, or a comment. An excerpt weighted towards active compounds, which were near 0.97% of everything screened.

`O=[N+]([O-])c1ccc(S(=O)(=O)c2ccccc2)nc1` gave MEP2-GFP yeast 125, RPL19A TOR yeast 71, AGP1-GFP MLPCN 94, GASC-1 inh -10, LAP4 TOR yeast 177*, CIT2 TOR yeast 92 and Yeast autofluor 0.4.
`CCN(C(=O)CN1CCN(c2cccc(Cl)c2)CC1)c1c(N)n(Cc2ccccc2)c(=O)[nH]c1=O` gave MEP2-GFP yeast 133, RPL19A TOR yeast 63, AGP1-GFP MLPCN 75, GASC-1 inh -4, LAP4 TOR yeast 96, CIT2 TOR yeast 97, LAP4 cherry2 101, MEP2-GFP pick2 100, RPL19A GFP CP2 100, CIT2-GFP pick2 97 and AGP1 GFP CP2 101.
`CSc1ccc(Cl)c(C(=O)NNC(=O)c2csc(N3CCOCC3)n2)c1` gave MEP2-GFP yeast 94, RPL19A TOR yeast 84, AGP1-GFP MLPCN 81, GASC-1 inh -6, LAP4 TOR yeast 94 and CIT2 TOR yeast 77.
For Cc1ccccc1C(=O)NNC(=S)NC(=O)c1ccc(Cl)cc1Cl the results were MEP2-GFP yeast 108, RPL19A TOR yeast 91, AGP1-GFP MLPCN 104, GASC-1 inh -2, LAP4 TOR yeast 182*, CIT2 TOR yeast 104 and Yeast autofluor 0.4.
Screening O=C(NCCO)Nc1ccc2nsnc2c1 returned MEP2-GFP yeast 100, RPL19A TOR yeast 104, AGP1-GFP MLPCN 90, GASC-1 inh -3, LAP4 TOR yeast 89 and CIT2 TOR yeast 101.
Screening CCn1cc(/C=C(\NC(=O)c2ccc(C)cc2)C(=O)NCCCN2CCOCC2)c2ccccc21 returned GASC-1 inh -8.
`CSCCC(NC(=O)COc1ccccc1)C(=O)OCc1ccc([N+](=O)[O-])cc1` (centres undefined) gave MEP2-GFP yeast 96, RPL19A TOR yeast 91, AGP1-GFP MLPCN 90, GASC-1 inh 6, LAP4 TOR yeast 91 and CIT2 TOR yeast 84.
Screening CCCCc1nc(C(N)=O)c2[nH]c(=O)n(-c3ccc(OC)c(OC)c3)c2n1 returned MEP2-GFP yeast 97, RPL19A TOR yeast 98, AGP1-GFP MLPCN 99, GASC-1 inh 1, LAP4 TOR yeast 102 and CIT2 TOR yeast 98.
For CN(Cc1nc2ccccc2c(=O)[nH]1)C(=O)c1cc(C2CC2)nn1-c1ccccc1 the results were MEP2-GFP yeast 102, RPL19A TOR yeast 90, AGP1-GFP MLPCN 108, GASC-1 inh -5, LAP4 TOR yeast 103 and CIT2 TOR yeast 97.
COC(=O)C[C@H](NC(=O)Cn1cnc2c(OCc3ccccc3)ncnc21)C(=O)OC was read as MEP2-GFP yeast 87, RPL19A TOR yeast 92, AGP1-GFP MLPCN 88, GASC-1 inh 23, LAP4 TOR yeast 93 and CIT2 TOR yeast 87.
CN(c1ccccc1)c1ccc(/C=C/[N+](=O)[O-])cc1 was read as MEP2-GFP yeast 95, RPL19A TOR yeast 87, AGP1-GFP MLPCN 87, GASC-1 inh 3, LAP4 TOR yeast 154*, CIT2 TOR yeast 92, LAP4 cherry2 128, MEP2-GFP pick2 100, RPL19A GFP CP2 97, CIT2-GFP pick2 115 and AGP1 GFP CP2 95.
`O=C(Nc1ccc(NC(=O)c2cc3ccccc3o2)cc1)c1ccc2c(c1)OCCO2` gave MEP2-GFP yeast 99, RPL19A TOR yeast 101, AGP1-GFP MLPCN 104, GASC-1 inh 1, LAP4 TOR yeast 99, CIT2 TOR yeast 106 and Yeast autofluor 0.1.
O=C(NC(=S)NNC(=O)c1ccc(Cl)cc1Cl)c1cccnc1 was read as MEP2-GFP yeast 184*, RPL19A TOR yeast 104, AGP1-GFP MLPCN 96, GASC-1 inh -6, LAP4 TOR yeast 110, CIT2 TOR yeast 100 and Yeast autofluor 0.91.
Screening CC(NCCCOc1cccc2ccccc12)c1ccccc1 (centres undefined) returned MEP2-GFP yeast 108, RPL19A TOR yeast 101, AGP1-GFP MLPCN 103, GASC-1 inh 0, LAP4 TOR yeast 88 and CIT2 TOR yeast 108.
`O=C1CCCN2N=C(SCC(=O)N3CCCCC3)SC2=N1` gave MEP2-GFP yeast 143, RPL19A TOR yeast 58, AGP1-GFP MLPCN 61, GASC-1 inh 3, LAP4 TOR yeast 92, CIT2 TOR yeast 97, LAP4 cherry2 99, MEP2-GFP pick2 102, RPL19A GFP CP2 100, CIT2-GFP pick2 97 and AGP1 GFP CP2 101.
For COc1ccc(-c2cc(C(=O)Nc3c(F)cc(F)cc3Br)no2)cc1 the results were MEP2-GFP yeast 109, RPL19A TOR yeast 106, AGP1-GFP MLPCN 96, GASC-1 inh 4, LAP4 TOR yeast 98 and CIT2 TOR yeast 97.
Screening Cc1cccc(N2C(=O)C(Cl)=C(Nc3c(C)n(C)n(-c4ccccc4)c3=O)C2=O)c1C returned MEP2-GFP yeast 109, RPL19A TOR yeast 103, AGP1-GFP MLPCN 101, GASC-1 inh -3, LAP4 TOR yeast 109, CIT2 TOR yeast 99 and Yeast autofluor 0.2.
Cc1cccc(C(=O)NC(=S)NNC(=O)Cc2ccccc2)c1 was read as MEP2-GFP yeast 104, RPL19A TOR yeast 111, AGP1-GFP MLPCN 105, GASC-1 inh 3, LAP4 TOR yeast 209*[may fluoresce green], CIT2 TOR yeast 88, LAP4 cherry2 293*, MEP2-GFP pick2 138, RPL19A GFP CP2 116, CIT2-GFP pick2 156*, AGP1 GFP CP2 107 and Yeast autofluor 1.5.
